According to PubChem BioAssay AID686978 (National Center for Advancing Translational Sciences (NCATS), 2013):
The whole screen tested about 420,000 compounds, of which about 64,000 (15%) were called active. Another 27% or so got no clear call; they are omitted. Not all results are given here. Unmarked numbers belong to inactive results. Calls come from the whole dose curve; as a rule, active = well fitted inhibition curve with a large enough effect; inconclusive = small, poorly fitted or top-dose-only effect; inactive = flat fitted curve, though single readings scatter.

Test: qHTS for Inhibitors of human tyrosyl-DNA phosphodiesterase 1 (TDP1): qHTS in cells in absence of CPT; note: nearly all actives have a fitted effect of over 55% in size
Details: DT40 Tdp1-/- hTDP1 cells, no CPT, ATP luminescence, 48 h; activity change, negative = growth inhibition: at 46.2 µM (top of the series)
In short: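 Luminescent ATP content (CellTiter-Glo) served as the growth readout. Knockout chicken DT40 cells expressing human TDP1 were exposed to compounds without camptothecin for a minimum 48 hr at 37 °C.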
% is set by controls: 0 for no effect and ±100 for the full control effect; potency is the fitted concentration of half-maximal effect.

Row | SMILES | activity change, negative = growth inhibition | Potency
1 | Cc1ccccc1C(=O)O | -0.573% | 
2 | Cc1cccc(Nc2cc(C)nc(-n3nc(C)cc3C)n2)c1 |  | 3.26 µM (active)
3 | Cc1c(NC(=O)CSCc2ccccc2)cccc1C(=O)O | 7.62% | 
4 | CCOc1ccc(C(=O)Nc2ccc(CN3CCOCC3)cc2)cc1Cl | -7.26% | 
5 | COc1ccc(Cl)cc1NC(=O)CN1CCN(C(=O)N2CCOCC2)CC1 | -16.6% | 
6 | COC(=O)c1onc(-c2c(OC)cc(OC)cc2OC)c1C(=O)OC | -7.15% | 
7 | O=C(NCc1cccc(Cl)c1)C1=CC=CN2CCS(=O)(=O)N=C12 | 26.7% | 
8 | O=C(Nc1ccccc1-c1ccccc1)c1ccccc1[N+](=O)[O-] | 15.4% | 
9 | O=C(CNc1ccccc1N1CCCC1=O)Nc1cc(Cl)ccc1-n1cncn1 | -5.65% | 
10 | Cc1ccc(S(=O)(=O)NCCC(c2ccccc2)c2ccccc2)cc1C(=O)O | -15.3% | 
11 | O=C(NCc1ccc(F)cc1)c1cc(C2CCCCN2C(=O)C2CCCCC2)on1 (centres undefined) |  | 23.1 µM (active)
12 | CCOc1ccc(CNC(=O)c2ccc3c(c2)nnn3C2CCCC2)cc1 | -25% | 
13 | Cc1ccc(-c2noc(CSc3nnnn3-c3ccccc3)n2)cc1 | -4.41% | 
14 | Cc1ccc(-n2nc(CO)c(C(=O)NCCc3ccccc3)n2)cc1 | 3.15% | 
15 | COCC(=O)Nc1cc(C(=O)OC)cc(C(=O)OC)c1 | -2.97% | 
16 | N#C/C(=C1\CCCN1)c1nc(-c2ccccc2)cs1 | -23.2% | 
17 | CC1(C)C(C=C(Cl)Cl)C1C(=O)NC(O)C(=O)c1ccccc1 (centres undefined) | -29.8% | 
18 | COc1cccc(NC(=O)N(C)C[C@@H]2Oc3ncc(Br)cc3C(=O)N([C@@H](C)CO)C[C@H]2C)c1 | -25.5% | 
19 | CCOCCCNC(=O)C(NC(=O)CNC(=O)c1ccccc1)c1ccc(OC)cc1 (centres undefined) | 4.34% | 
20 | CCCCn1c(N)c(N(CC(C)C)C(=O)c2ccc(Br)o2)c(=O)[nH]c1=O | -34.5% | 
21 | O=C1CC(N2CCN(c3ccc(F)cc3)CC2)C(=O)N1c1ccccc1 (centres undefined) | -10.2% | 
22 | COc1ccc(C(CNCC(=O)Nc2ccccc2F)N(C)C)cc1 (centres undefined) | 6.62% | 
23 | Cc1cc(C)n2c(NCc3ccccc3)c(CC(C)C)nc2n1 |  | 23.1 µM (active)

Row | SMILES | activity change, negative = growth inhibition | Potency
24 | O=c1c(O)c(Br)ccc2c(Br)c(O)c(O)c(O)c12 | 8.26% [at 9.04 µM] | 
25 | c1ccc2c(NC3C4CC5CC(C4)CC3C5)nc(N3CCOCC3)nc2c1 (centres undefined) |  | 20.6 µM (active)
26 | Fc1cccc(Cc2c(-c3cccc(Cl)c3)nc3ccc(Br)cn23)c1 |  | 14.6 µM (active)
27 | Cc1ccccc1Cn1c(=O)[nH]c2ccccc21 | -22.8% | 
28 | Cc1ccc(S(=O)(=O)N2CC(=O)Nc3ccccc32)cc1C | -3.91% | 
29 | Cc1ccc(/C=N/NC(=O)CN2CCN(Cc3ccccc3)CC2)s1 | -20.3% | 
30 | C=CCC(Nc1ccccc1)c1cccc(OC)c1OC (centres undefined) | -27.1% | 
31 | O=C(CN1CCOCC1)Nc1ccc(NC(=O)CN2CCOCC2)c(Cl)c1 | -7.28% | 
32 | Cc1ccc(CNC(=O)CSc2c(C)cnc3c2c(=O)n(C)c(=O)n3C)cc1 | -15.4% | 
33 | O=C(CCC(=O)N1CCCC1)Nc1ccc([N+](=O)[O-])cc1 | 2.85% | 
34 | Cc1sc2c(c1C)c(=O)n(-c1ccccc1)c1nncn21 | -26.5% | 
35 | CCOC(=O)C1(CCOc2ccccc2)CCN(Cc2ccc(C#CCCO)cc2)CC1 |  | 16.4 µM (active)
36 | COc1ccc(-c2nc(SCC(=O)N3CCCC3)n[nH]2)cc1 | -14.3% | 
37 | O=C(N1CCCC1)C12CC3CC(C1)CC(C(=O)N1CCCC1)(C3)C2 | -19% | 
38 | Cc1ccc(SCC(=O)Nc2ccc3c(c2)OCCO3)cc1 | -4.73% | 
39 | Cc1ccc(-c2ccc(CN3C(C(C)C)C(=O)N(Cc4cn(CCC5OCCO5)nn4)CCS3(=O)=O)cc2)cc1 (centres undefined) |  | 7.31 µM (active)
40 | CC(=O)c1cccc(-c2cnc3c(NC=O)cc(-c4ccc(N5CCN(C)CC5)cc4)cn23)c1 |  | 16.4 µM (active)
41 | COC(=O)C[n+]1cccc2ccccc21 | -21.6% | 
42 | Brc1ccc(OCCn2ccnc2)cc1 | -7.13% | 
43 | Cc1ccc(SCC(=O)c2cc(C)c(OC(=S)N(C)C)c(C)c2)cc1 |  | 18.4 µM (active)
44 | Cc1cccc(NS(=O)(=O)c2cc(Cl)ccc2Cl)n1 | -14.9% | 
45 | CCCCC(=O)Nc1nnc(S(=O)(=O)N(C)Cc2ccco2)s1 | 5.85% | 
46 | Cc1ccccc1NC(=O)C1CCN(C(=O)NC2CCCCC2)CC1 | -4.82% | 

Row | SMILES | activity change, negative = growth inhibition | Potency
47 | O=C1N=C(N2CCOCC2)S/C1=C\C=C/c1ccccc1 | -25.6% | 
48 | OC(c1ccccc1)c1nccn1Cc1ccccc1 (centres undefined) | 2.98% | 
49 | Cc1cc(C)cc(N)c1 |  | inactive
50 | CCCCOc1ccc(C(=O)NO)cc1 |  | 15.8 µM (active)
51 | CC(C#N)OC(=O)c1cccnc1SCC(=O)Nc1ccc2c(c1)OCO2 (centres undefined) | -14.2% | 
52 | O=C(O)c1cscn1 | 4.68% | 
53 | CCSC1=NCCN1S(=O)(=O)c1ccc(F)cc1 | -3.64% | 
54 | O=C(CCc1ccccc1Cl)Nc1ccc(S(=O)(=O)Nc2nccs2)cc1 | -3.57% | 
55 | Cc1ccc(/C=N/NC(=S)Nc2cccc(S(=O)(=O)N(C)C)c2)o1 |  | 2.59 µM (active)
56 | CC(=O)N1CSCC1C(=O)O (centres undefined) | 2.18% | 
57 | Cc1ccc(S(=O)(=O)Nc2ccccc2CNc2c(C)n(C)n(-c3ccccc3)c2=O)cc1 | 1.18% | 
58 | O=c1cnnc(Nc2ccccc2)[nH]1 | 0.313% | 
59 | CC(C)C(=O)NC(C)c1nnc2n1CCN(Cc1cccc3ncccc13)CC2 (centres undefined) | -2.35% | 
60 | S=c1[nH]nc(NCCc2ccccc2)s1 | -27.9% | 
61 | Cc1ccsc1/C=N/n1c(=S)[nH]nc(C)c1=O |  | 13 µM (active)
62 | COC1=C/C(=C/c2c(N)n3nc(CC(=O)N4CCOCC4)sc3nc2=O)C=CC1=O | -9.01% | 
63 | CCN1CCN(C(=O)CN(C)S(=O)(=O)c2ccc3ccccc3c2)CC1 | -1.29% | 
64 | O=C(NCCCN1CCOCC1)c1ccc(N2CCCC2)c([N+](=O)[O-])c1 | -9.74% | 
65 | Cc1csc(SCC(=O)Nc2ccc(C)c(S(=O)(=O)N(C)C)c2)n1 |  | 18.4 µM (active)
66 | CCSC(C)CC1C/C(=N/O)c2c(C)noc2C1 (centres undefined) | -5.32% | 
67 | COC(=O)[C@]1(C)N[C@H](c2ccc(-c3ccc(Cl)c(Cl)c3)cc2)[C@@H]2C(=O)N(C)C(=O)[C@@H]21 |  | 16.4 µM (active)
68 | Cc1c(-c2ccccc2)n[nH]c1C(=O)N=Nc1c(O)[nH]c2ccccc12 |  | 23.1 µM (active)
69 | Cc1ccc(S(=O)(=O)N(CC(=O)NCCSC2CCCCC2)c2ccccc2F)cc1 |  | 18.4 µM (active)
